# Reference: the supplement of paper PMC8728848
# Only a selection was taken, and the strongest signals are over-represented in it overall.
# B1: Epa1-NP-mutant-E227G (Candida glabrata), Q6VBJ0 (protein)
# chain: MILNPALFLNKCVCIYTTLILLLLTNGGYATSSNDISLASKDPTTFPLGCSPDITTPKKGLSMELYSYDFRKKGSYPCWDAAYLDPNYPRTGYKSHRLLAKVDGVTGNINFYYHATKGCTPQLGHLPASYNYPKPLTMTNFTMLLYGYFRPKVTGFHTFTISADDLLFVNFGAGNAFDCCRRDSSADHFGNYQAYAIWGSKTAKDELTVHLDAGVYYPIRLFYNNRGYDGALSFTFKTESNENTVSDFSEYFFSLDDTEEGCPGLISYDSSCASVKTSKIIGIDYHTETPNENLVPITKTIYHLGIPCTGTTTTPLCGSGFYDPLANKCVTINTSSTSSVTKTTSHTTSKEVSFHSSISSQKTLIPKSIPSPYGPIKSQSIPTEMETSSEISSSEYAFSDVISTPSHSPYTKKHSSLNSSSYTSTVIHSLTSYSISQGIFSTSLSEQNITSKSSTDKFSTATSMSNNITQSSIIISQFSTNNENYTTTSMHTSSDKISTETLNNSISTTTSILFSNSSTILKNNTTIISSDKDTHYHPVNPTIVCSTNKTEIICASITQPSISNSNNHWSSSVLKFNSTTVRSTLPSSAGSNETSINVPFSSSTESNTSTSSTSTSNSKMVRSTLPSSAGSNETSISVPFSSSTESNTSTSSTSTSNSKMVRSTLPSSAGSNETSINVPFSSSTESNTSTSSTSTSNSKTVRSTPFSSAGIIMTSLSQRNNKSASSYASSNSKCYNTADSCRKVHSTPSYLLTSSYTSEGVDYDCSLVSTKLKINDTNCVNNKHTTKSCLKTSVTTTIPTLEIKTARKSSSNTIGLHSYPTSSPNKSISSAPIIGYISSFKTIKTASPSYQTSDLTTITTITSLNNPGSTAVENTHESNDKSRKTSSNDISSKHSVIKETKDAVESSNKSHQTNTLKCSSIIIASSSHNSYESLGGTTLTLTLSKVYSPQNNDTLPFLEISEVNPSRTVLPESSKMMQYLTSTEERNKTARNTIATNIVSISTFHFEGEGNAIRMGYTQLLLMLIGIIVMNIGT
# Columns and labels:
# Experiment in all cases: glycan array binding signal (z-score within array); higher = stronger binding
# Details in all cases: glycan notation: IUPAC condensed, linker removed; mutation: E227G
# [1] = target: GalNAc3S(b1-4)[Fuc(a1-3)]GlcNAc
# Outline: (§1)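 Glycan array data were curated from 3228 arrays in the Consortium for Functional Glycomics database and kept only where the protein sequence was available. Glycan names were converted to IUPAC-condensed notation, and columns mapping to the same glycan were averaged. The binding signal is a within-array Z-score, averaged across arrays of the same protein sequence at different concentrations or buffers and across linkers. Negative Z-scores can be read as non-binding.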
# [2] = target: Glc(a1-4)Glc
# Outline: as §1
# [3] = target: GlcA(b1-3)Gal
# Outline: as §1
# [4] = target: GlcNAc(b1-2)Man(a1-3)[GlcNAc(b1-4)][GlcNAc(b1-2)Man(a1-6)]Man(b1-4)GlcNAc(b1-4)[Fuc(a1-6)]GlcNAc
# Outline: as §1
# [5] = target: GlcNAc(b1-3)Gal(b1-4)Glc
# Outline: as §1
# [6] = target: GlcNAc(b1-3)Gal(b1-4)GlcNAc(b1-3)Gal(b1-4)GlcNAc(b1-2)Man(a1-3)[GlcNAc(b1-3)Gal(b1-4)GlcNAc(b1-3)Gal(b1-4)GlcNAc(b1-2)Man(a1-6)]Man(b1-4)GlcNAc(b1-4)[Fuc(a1-6)]GlcNAc
# Outline: as §1
# [7] = target: GlcNAc(b1-3)Gal(b1-4)GlcNAc(b1-3)GalNAc
# Outline: as §1
# [8] = target: GlcNAc(b1-3)Gal(b1-4)GlcNAc(b1-6)[GlcNAc(b1-3)]Gal(b1-4)GlcNAc
# Outline: as §1
# [9] = target: GlcNAc(b1-4)Gal(b1-4)GlcNAc
# Outline: as §1
# [10] = target: GlcNAc(b1-4)GlcNAc(b1-4)GlcNAc
# Outline: as §1
# [11] = target: GlcNAc(b1-4)GlcNAc(b1-4)GlcNAc(b1-4)GlcNAc(b1-4)GlcNAc
# Outline: as §1
# [12] = target: GlcNAc(b1-6)GalNAc
# Outline: as §1
# [13] = target: Kdn(a2-3)Gal(b1-4)[Fuc(a1-3)]GlcNAc
# Outline: as §1
# [14] = target: Man(a1-2)Man(a1-3)[Man(a1-2)Man(a1-6)]Man
# Outline: as §1
# [15] = target: Man(a1-2)Man(a1-3)[Man(a1-6)]Man(a1-6)[Man(a1-2)Man(a1-3)]Man(b1-4)GlcNAc(b1-4)GlcNAc
# Outline: as §1
# [16] = target: Man(a1-3)[Man(a1-6)]Man
# Outline: as §1
# [17] = target: Man(a1-3)[Man(a1-6)]Man(a1-6)[Man(a1-3)]Man
# Outline: as §1
# [18] = target: Neu5Ac(a2-3)Gal
# Outline: as §1
# [19] = target: Neu5Ac(a2-3)Gal(b1-3)GlcNAc(b1-2)Man(a1-3)[Neu5Ac(a2-3)Gal(b1-3)GlcNAc(b1-2)Man(a1-6)]Man(b1-4)GlcNAc(b1-4)GlcNAc
# Outline: as §1
# [20] = target: Neu5Ac(a2-3)Gal(b1-3)GlcNAc(b1-3)Gal(b1-4)GlcNAc
# Outline: as §1
# [21] = target: Neu5Ac(a2-3)Gal(b1-4)GlcNAc
# Outline: as §1
# [22] = target: Neu5Ac(a2-3)Gal(b1-4)GlcNAc(b1-2)Man(a1-3)[Neu5Ac(a2-3)Gal(b1-4)GlcNAc(b1-2)Man(a1-6)]Man(b1-4)GlcNAc(b1-4)GlcNAc
# Outline: as §1
# [23] = target: Neu5Ac(a2-3)Gal(b1-4)GlcNAc(b1-3)Gal(b1-4)GlcNAc(b1-2)Man(a1-3)[Neu5Ac(a2-3)Gal(b1-4)GlcNAc(b1-3)Gal(b1-4)GlcNAc(b1-2)Man(a1-6)]Man(b1-4)GlcNAc(b1-4)GlcNAc
# Outline: as §1
# [24] = target: Neu5Ac(a2-3)Gal(b1-4)[Fuc(a1-3)]GlcNAc(b1-3)Gal(b1-4)GlcNAc
# Outline: as §1
# [25] = target: Neu5Ac(a2-3)Gal(b1-4)[Fuc(a1-3)]GlcNAc(b1-6)[Gal(b1-3)]GalNAc
# Outline: as §1
# [26] = target: Neu5Ac(a2-3)[GalNAc(b1-4)]Gal(b1-4)GlcNAc
# Outline: as §1
# [27] = target: Neu5Ac(a2-6)Gal(b1-4)GlcNAc(b1-2)Man(a1-3)[Gal(b1-4)GlcNAc(b1-2)Man(a1-6)]Man(b1-4)GlcNAc(b1-4)GlcNAc
# Outline: as §1
# [28] = target: Neu5Ac(a2-6)Gal(b1-4)GlcNAc(b1-2)[Neu5Ac(a2-6)Gal(b1-4)GlcNAc(b1-4)]Man(a1-3)[GlcNAc(b1-4)][Neu5Ac(a2-6)Gal(b1-4)GlcNAc(b1-4)Man(a1-6)]Man(b1-4)GlcNAc(b1-4)GlcNAc
# Outline: as §1
# [29] = target: Neu5Ac(a2-8)Neu5Ac
# Outline: as §1
# [30] = target: Neu5Ac(a2-8)Neu5Ac(a2-3)[Gal(b1-3)GalNAc(b1-4)]Gal(b1-4)Glc
# Outline: as §1
# [31] = target: Neu5Ac(a2-8)Neu5Ac(a2-8)Neu5Ac
# Outline: as §1
# [32] = target: Neu5Ac9Ac(a2-3)Gal(b1-3)GlcNAc
# Outline: as §1
# [33] = target: Neu5Gc(a2-6)Gal(b1-4)GlcNAc
# Outline: as §1
# [34] = target: Neu5Gc(a2-8)Neu5Ac(a2-3)Gal(b1-4)GlcNAc
# Outline: as §1
binder,measurement,setting,value
B1,glycan array binding signal (z-score),[1],-0.117
same,glycan array binding signal (z-score),[2],-0.175
same,glycan array binding signal (z-score),[3],-0.114
same,glycan array binding signal (z-score),[4],-0.217
same,glycan array binding signal (z-score),[5],-0.256
same,glycan array binding signal (z-score),[6],0.132
same,glycan array binding signal (z-score),[7],-0.16
same,glycan array binding signal (z-score),[8],-0.203
same,glycan array binding signal (z-score),[9],-0.157
same,glycan array binding signal (z-score),[10],-0.161
same,glycan array binding signal (z-score),[11],-0.177
same,glycan array binding signal (z-score),[12],-0.071
same,glycan array binding signal (z-score),[13],-0.097
same,glycan array binding signal (z-score),[14],-0.26
same,glycan array binding signal (z-score),[15],-0.291
same,glycan array binding signal (z-score),[16],-0.126
same,glycan array binding signal (z-score),[17],-0.162
same,glycan array binding signal (z-score),[18],-0.003
same,glycan array binding signal (z-score),[19],0.018
same,glycan array binding signal (z-score),[20],-0.256
same,glycan array binding signal (z-score),[21],-0.195
same,glycan array binding signal (z-score),[22],-0.236
same,glycan array binding signal (z-score),[23],-0.191
same,glycan array binding signal (z-score),[24],-0.14
same,glycan array binding signal (z-score),[25],-0.043
same,glycan array binding signal (z-score),[26],-0.209
same,glycan array binding signal (z-score),[27],-0.187
same,glycan array binding signal (z-score),[28],-0.059
same,glycan array binding signal (z-score),[29],-0.302
same,glycan array binding signal (z-score),[30],0.176
same,glycan array binding signal (z-score),[31],-0.128
same,glycan array binding signal (z-score),[32],-0.253
same,glycan array binding signal (z-score),[33],-0.199
same,glycan array binding signal (z-score),[34],-0.226
